Compound activity as filed in PubChem BioAssay.
CHT block: human CHT choline transport inhibition. Q9GZV3. CHT-expressing cells, membrane potential dye, choline response; active compounds read low. B-score at 10 µM. hit rate 0.86% among 310,000. AID 488975;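 active = B-score over 3 SD under the library average, and starting fluorescence ratio not unusually high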;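 note: choline stimulus applied at its EC90 after an EC20 pre-addition; B-score computed on integrated fluorescence ratio after choline addition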
CHT allo act: human CHT allosteric activation; hit rate 0.49% among 310,000; B-score at 10 µM; CHT-expressing cells, membrane potential dye, choline EC20; active compounds read high; LV-AA mutant CHT in HEK293 cells;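 active = initial fluorescence not abnormally high and integrated response B-score, plate-corrected, over 3 SD above library mean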
MIN6 prolif: inducers of beta-cell replication in MIN6 cells | MIN6 cells proliferation, ATPlite luminescence, 48 h; cells starved in 0.2% serum; 100% = growth in 10% serum | proliferation, % at 10 µM | hit rate 0.29% among 330,000 | AID 2380;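 active = compounds whose signal lies at least 3.5 SD above the mean of all wells on their plate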;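 note: 0% = DMSO-treated cells in low-serum medium and 100% = 10% serum control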
H9c2 TAG inh: triacylglycerol accumulation inhibition; H9c2 cells, Nile Red lipid (TAG) fluorescence; cells loaded with 200 µM oleic acid; inhibition, % at 12.5 µM; hit rate 0.66% among 230,000;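 active = pattern-corrected inhibition of lipid staining of at least 50% with the nuclear-stain viability signal not falling by more than 50%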;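 note: 0% = DMSO wells and 100% = triacsin C control wells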
CHT activ conf: human CHT activation, confirmatory screen. shares compounds with CHT allo act. CHT-expressing cells, membrane potential dye fluorescence (FDSS); % of choline EC20–EC90 response window; HEK293 expressing CHT LV-AA mutant; choline added at its EC20. activation, % at 10 µM. hit rate 91% among 2,500. AID 504833;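 active = primary screen active, with duplicate mean activation above negative control mean plus 3 SD, cut at about 11% in these data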
HEK293 MP dye: activity in parental HEK293 cells lacking CHT | hit rate 62% among 2,500 | membrane potential dye fluorescence (FDSS); measured after EC20 choline addition | shares compounds with CHT allo act | ratio readout change at 10 µM, hits read low;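 active = duplicate-averaged ratio beyond 3 SD from buffer wells, up or down, though filed actives are nearly all decreases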
An asterisk follows results filed as active; i = inactive; . = no result given. Hits are enriched below; roughly 1.7% of the tested compounds scored in any of these assays.

SMILES	CHT block	CHT allo act	MIN6 prolif	H9c2 TAG inh	CHT activ conf	HEK293 MP dye
C[N+](C)(C)CCCNC(=O)c1ccc(/C=N/O)nc1	i	i	1.6	.	.	.
COc1ccccc1NC(=O)CNC(c1ccccc1)c1ccccc1	i	7.47*	0.0	.	44.2*	i
COc1ccc2cc([C@@H](C)C(=O)O)ccc2c1	i	i	-0.9	-7.7	.	.
CCC(=O)N(c1nnc(SCC(=O)NN2C(=O)NC3(CCCCC3)C2=O)s1)C1CC1	.	.	-2.2	-2.3	.	.
c1ccc(-c2c[n+]3c(n2-c2ccccc2)SCC3)cc1	i	6.61*	-5.7	-13.2	49.3*	-32.5*
CC(=O)Nc1ccc(NC(=O)C(C)OC(=O)c2cccc(S(=O)(=O)N3CCCCC3)c2)cc1 (centres undefined)	i	i	4.2	-3.8	.	.
CCCNCC(O)Cn1c2ccccc2n2c(=O)cc(C)c(C#N)c12 (centres undefined)	i	i	-6.9	.	46.3*	-40.5*
CC1(CCc2ccccc2)NC(=O)N(CC(=O)Nc2ccc3c(c2)OCCO3)C1=O (centres undefined)	i	i	-0.5	-4.4	.	.
CCCCCCCC[n+]1c(C)n(-c2ccccc2)c2ccc(NC(C)=O)cc21	i	10.1*	-6.5	15.7	78.2*	-32.7*
Cc1cc(C)n2nc(C(=O)Nc3ccc(S(=O)(=O)N4CCCCC4)cc3)nc2n1	i	i	-2.0	-6.4	21.7*	-23.9*
CC/C(=C/c1sc2ccccc2[n+]1CC)SC	i	6.48*	-2.4	.	50.5*	i
Cc1cc(Nc2cccc([N+](=O)[O-])c2)c2cccc(C)c2n1	i	i	-2.1	-3.3	42.0*	-52.3*
CCO[C@H]1OC(C(=O)NCc2nc3ccccc3[nH]2)=C[C@@H](C2CC2)[C@@H]1CCCO	i	i	-3.7	.	25.8*	i
CC(=O)N(Cc1ccccc1)Cc1cn(CCC#N)nc1-c1cccc([N+](=O)[O-])c1	i	i	-1.4	1.9	.	.
Cc1ccccc1C(=O)N1CCN(c2ccccn2)CC1	i	i	-4.5	.	.	.
COc1c(N2CCNC(C)C2)c(F)cc2c(=O)c(C(=O)O)cn(C3CC3)c12 (centres undefined)	i	6.69*	-2.7	.	35.9*	-44.6*
Cc1nn(-c2ccccc2)c(Cl)c1CN(C(=O)CCl)c1cccc2ccccc12	i	8.96*	-6.2	.	35.8*	i
O=C(Cc1c(F)cccc1Cl)Nc1ccc(S(=O)(=O)NCC2CCCO2)cc1 (centres undefined)	i	i	-3.4	4.2	.	.
COc1ccc(OCCC(=O)OCC(=O)NCc2ccccc2OC)cc1	i	i	2.6	8.1	.	.
CCOC(=O)C1=C(N)OC2=C(C(=O)CC(C)(C)C2)C1c1ccc(CC)s1 (centres undefined)	i	7.6*	-1.3	6.4	20.8*	i
COc1ccc2nc(N/C(N)=N/C(=S)Nc3c(C)cccc3C)nc(C)c2c1	i	7.13*	-5.2	1.5	50.4*	-41.4*
O=c1c2ccccc2n(CC(O)CN2CCCCC2)c2ccccc12 (centres undefined)	i	6.27*	0.5	1.4	44.1*	-39.3*
C=CCOC(=O)C1=C[C@@H](c2csc3ccccc23)C[C@@H](OCCCCO)O1	i	i	-4.4	.	20.2*	i
CCN1CCN(c2nc3c(c(=O)[nH]c(=O)n3C)n2CCSc2nc3ccccc3s2)CC1	i	13*	1.2	14.7	40.3*	-45.4*
Cc1ccnc(SCC(=O)c2cc3ccccc3o2)n1	i	i	4.4	54.0	.	.
SMILES	CHT block	CHT allo act	MIN6 prolif	H9c2 TAG inh	CHT activ conf	HEK293 MP dye
O=C1CCC(c2ccc(-n3ccnc3)cc2)=NN1	i	7.33*	7.2	13.9	23.2*	-28.2*
Cc1nnc(N2C(=O)C(=O)/C(=C(/O)c3ccc4c(c3)OCCO4)C2c2cccc([N+](=O)[O-])c2)s1 (centres undefined)	.	.	.	15.2	.	.
COc1ccc(N2CCc3c(C)nc4c(OC)cccc4c32)cc1	i	i	-4.3	37.9	33.4*	-55.9*
COc1ccc(/C=C(/NC(=O)c2ccc(OC)c(OC)c2)C(=O)NCCCn2ccnc2)cc1	i	i	-0.7	.	.	.
Cc1oc(-c2ccc(Cl)cc2)nc1CN1CCCC(C(=O)NC2CC2)C1 (centres undefined)	i	i	1.9	.	.	.
Cc1cc(Nc2cccc([N+](=O)[O-])c2)c2ccccc2n1	i	i	1.1	-14.7	.	.
